A number with no mark means an inactive call. Calls of active or inactive are those of the source. Unless noted, no stated cut-off is given here; in the data, active means inhibition above about 44%; inactive means the rest.
How the values were obtained:
[1] = StAR promoter reporter inhibitors, counter-screen for LRH-1 inverse agonist project, cell-based, luminescence, high throughput (AID 651611; in the data active means inhibition above about 28%); conditions: StAR promoter luciferase reporter counterscreen, at 3.6 µM, active compounds read high
[2] = biological target: Nuclear receptor subfamily 5 group A member 2 (Homo sapiens) (UniProt O00482); test: LRH-1 (NR5A2) inverse agonists, retest, confirmation, cell-based, luminescence (AID 651613; in the data active means inhibition above about 42%;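 further: HEK293T cells co-transfected with LRH-1 and StAR promoter luciferase reporter; 0% = vehicle wells and 100% = parental cells lacking receptor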); conditions: cell-based LRH-1 luciferase reporter, inverse agonism; at 3.6 µM; active compounds read high
Nuclear receptor subfamily 5 group A member 2 (Homo sapiens), sequence (O00482 whole entry, looked up): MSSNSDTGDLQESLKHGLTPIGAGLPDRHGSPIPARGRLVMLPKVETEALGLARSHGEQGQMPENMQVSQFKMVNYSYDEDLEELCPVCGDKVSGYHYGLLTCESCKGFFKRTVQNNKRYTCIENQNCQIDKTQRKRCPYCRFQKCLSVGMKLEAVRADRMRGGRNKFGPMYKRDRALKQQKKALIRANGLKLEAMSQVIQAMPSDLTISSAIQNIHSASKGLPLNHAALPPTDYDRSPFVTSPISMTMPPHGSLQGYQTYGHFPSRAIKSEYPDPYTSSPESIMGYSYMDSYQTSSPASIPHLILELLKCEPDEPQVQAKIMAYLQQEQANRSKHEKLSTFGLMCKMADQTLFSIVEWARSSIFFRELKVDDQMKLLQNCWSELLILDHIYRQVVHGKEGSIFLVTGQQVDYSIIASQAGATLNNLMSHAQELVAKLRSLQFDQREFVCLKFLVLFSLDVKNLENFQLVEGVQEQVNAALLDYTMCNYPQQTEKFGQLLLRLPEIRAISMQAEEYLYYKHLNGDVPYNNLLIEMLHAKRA

[3] = biological target: Steroidogenic factor 1 (Homo sapiens) (UniProt Q13285); test: SF1 (NR5A1) inverse agonists, counter-screen for LRH-1 inverse agonist project, cell-based, luminescence, high throughput (AID 651614); conditions: cell-based SF1 luciferase reporter, at 3.6 µM, active compounds read high;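 further: cells cotransfected with StAR promoter reporter and SF1 expression vector; 0% = vehicle on cells with receptor and 100% = vehicle on cells lacking receptor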
Steroidogenic factor 1 (Homo sapiens), sequence (Q13285 whole entry, looked up, the tested form may be a part): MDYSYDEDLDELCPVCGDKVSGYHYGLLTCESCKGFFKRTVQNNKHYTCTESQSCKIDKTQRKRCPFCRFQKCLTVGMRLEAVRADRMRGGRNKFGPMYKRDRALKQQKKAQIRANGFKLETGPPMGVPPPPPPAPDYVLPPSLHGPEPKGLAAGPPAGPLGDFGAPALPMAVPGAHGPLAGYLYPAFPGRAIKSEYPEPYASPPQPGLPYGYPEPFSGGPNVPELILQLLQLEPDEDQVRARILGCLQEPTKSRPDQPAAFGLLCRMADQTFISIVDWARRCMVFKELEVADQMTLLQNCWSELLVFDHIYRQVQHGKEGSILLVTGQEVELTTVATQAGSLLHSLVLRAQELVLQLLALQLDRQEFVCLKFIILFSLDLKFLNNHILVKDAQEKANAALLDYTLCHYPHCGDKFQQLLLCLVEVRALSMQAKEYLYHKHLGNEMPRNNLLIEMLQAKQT

[4] = VP16 transactivation reporter inhibitors, counter-screen for LRH-1 inverse agonist project, cell-based, luminescence, high throughput (AID 651615; in the data active means inhibition above about 33%); conditions: Gal4-VP16 luciferase reporter cells, at 3.6 µM, active compounds read high

Row | SMILES | inhibition [1] | inhibition [2] | inhibition [3] | inhibition [4]
1 | O=C(COc1ccc2c3c(c(=O)oc2c1)CCCC3)NCc1ccccn1 | 2.43% | 57.6% (active) | 56.7% (active) | -9.09%
2 | COc1cccc(C(C)(O)c2nc(-c3ccoc3)cs2)c1 (stereo unspecified) | -0.36% | 30.2% | 21.5% | -0.14%
3 | Cc1nnc(SCC(=O)Nc2ccc(N3CCN(S(C)(=O)=O)CC3)cc2)o1 | -2.52% | 50.8% (active) | 50.2% (active) | -9.83%
4 | Cc1cc(NC(=O)C(Cl)Cl)cc2c1OCO2 | 10.4% | 59.2% (active) | 45.6% (active) | -10.1%
5 | C=CC(=O)N1C/C(=C/c2ccc(F)cc2)C(=O)/C(=C\c2ccc(F)cc2)C1 | 27.1% | 80% (active) | 86.7% (active) | 63% (active)
6 | CCOc1ccc(CCNC(=O)COC(=O)c2cc([N+](=O)[O-])ccc2N2CCOCC2)cc1OCC | 9.91% | 58.4% (active) | 56.6% (active) | -11.1%
7 | COc1ccc(NC(=O)COC(=O)c2cc(S(=O)(=O)N3CCCC3)ccc2O)cc1 | 4.86% | 52% (active) | 46.3% (active) | 0.43%
8 | COc1cc(NC(=O)CCl)ccc(=O)c1 | 47.9% (active) | 64.7% (active) | 68.2% (active) | -57%
9 | CCOC(=O)N1CCN(C(=O)CCl)CC1 | 11% | 56% (active) | 57.9% (active) | -8.13%

Source: PubChem BioAssay
